IEC-6 cytotox – IEC-6 cytotoxicity, counter-screen for KLF5 inhibitors; luminescence viability; inhibition, % at 5 µM; 290,000 tested, 0.78% active; AID 1825; in the data active means inhibition above about 22%;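 further: 0% = plate median of test compound wells and 100% = cytotoxic reference compound wells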
Ba/F3 V617F tox – lowers viability of Ba/F3 cells expressing EpoR and JAK2V617F | ATP luminescence | inhibition, % at 5.6 µM | 220,000 tested, 1.1% active;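 active means inhibition above the campaign mean plus 3 SD over all tested compounds, cut at about 24% in these data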;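 further: cytokine-independent growth of Ba/F3 cells driven by EpoR plus mutant JAK2; 0% = DMSO-treated cells and 100% = JAK inhibitor I control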
aSyn UTR inh – 5' untranslated region of α-synuclein, MLPCN primary screen; alpha-synuclein 5'UTR reporter, inhibitor activity; inhibition, % (tested at 7.5 µM); 300,000 tested, 0.82% active; in the data active means inhibition above about 60%;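 further: H4 neuroglioblastoma cells stably carrying SNCA 5'UTR luciferase fusion; 0% = DMSO wells and 100% = positive control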
BaF3 parental – reduces parental Ba/F3 cell viability, JAK2V617F counter-screen | 220,000 tested, 1.1% active | inhibition, % at 5.6 µM | AID 1486 | CellTiter-Glo ATP luminescence;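 active means inhibition above a per-campaign cutoff, the mean inhibition of all tested compounds plus 3 SD, cut at about 27% in these data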;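 further: 0% = DMSO wells and 100% = JAK Inhibitor I control wells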
KLF5 inhibitor – kruppel-like factor 5 inhibition | DLD-1 KLF5 promoter-luciferase reporter, luminescence | inhibition, % at 5 µM | 290,000 tested, 0.23% active;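 active means inhibition above a per-plate limit of that plate's mean compound inhibition plus 3 SD, cut at about 60% in these data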;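 further: 0% = DMSO wells and 100% = LY294002 at 200 µM; higher means less KLF5 promoter-driven luciferase light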
APP transl inh – APP translation inhibition | SH-SY5Y APP 5'UTR-luciferase reporter, luminescence | 190,000 tested, 0.82% active | inhibition, % at 2 µM;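 active means inhibition above a set limit, derived from the sample mean plus 3 SD, cut at about 45% in these data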
Active calls of the source: *; · = no result given. Sampled rows, rich in hits. Any-hit rate of the full collection: about 2.1%.

SMILES	IEC-6 cytotox	Ba/F3 V617F tox	aSyn UTR inh	BaF3 parental	KLF5 inhibitor	APP transl inh
Cc1ccc(CSc2nnc([C@@H]3CCCN3C(=O)OC(C)(C)C)o2)cc1	0	3	11	1	-26	·
CCOc1ccc(C(=O)O/N=C(\N)c2ccccn2)cc1	3	·	62*	·	17	·
CC(Oc1cccc2c1OC(C)(C)C2)C(=O)O (configuration not stated)	0	0	-4	0	-41	67*
CC(=O)Nc1ccc(S(=O)(=O)n2cnc3cc(C)c(C)cc32)cc1	1	5	-1	29*	-16	6
COc1ccc(C(=O)N2CCN(C(=O)c3cc(OC)c(OC)c(OC)c3)CC2)cc1	-7	-3	-10	5	1	-14
O=C(COc1ccccc1Cl)Nc1ccc(S(=O)(=O)N2CCOCC2)cc1	-6	·	-8	·	6	·
CCOC(=O)c1c(C)[nH]c(C)c1C(=O)COC(=O)/C=C/c1ccc(OC(F)F)cc1	-3	1	-9	3	-7	-9
Cc1ccc(C(=O)N/C(=C\c2ccc(-c3ccccc3[N+](=O)[O-])o2)C(=O)NCCCN2CCOCC2)cc1	12	·	71*	·	-28	·
C=CCOn1c(=O)c(-c2ccc(F)cc2)[n+]([O-])c2ccccc21	4	·	-7	·	-15	·
O=C(Cn1cc(S(=O)(=O)N2CCN(c3ccccc3F)CC2)c2ccccc2c1=O)NCCCN1CCCCCC1	-4	-4	6	-6	-40	10
CCc1ccc(NC(=O)CS(=O)CC(=O)Nc2ccc(N3CCOCC3)cc2)cc1 (configuration not stated)	0	·	21	·	-28	·
CCCC12CN3CC(C)(CN(C1)C3c1ccc(OC)cc1)C2=O (configuration not stated)	-3	2	-17	94*	-4	-12
O=C(NNc1ccnc2cc(Cl)ccc12)C1CCCCC1	10	25*	-1	36*	-22	18
CCN(CC)CCN1C(=O)/C(=C\c2ccc(Cl)c([N+](=O)[O-])c2)SC1=Nc1ccc(OC)cc1	13	·	74*	·	13	·
Cn1c(C(=O)N2CCCC(C(=O)N3CCN(C(=O)c4ccco4)CC3)C2)cc2sccc21 (configuration not stated)	0	-3	·	3	11	14
COc1ccccc1NC(=S)N(Cc1ccco1)Cc1cc2cc(C)c(C)cc2[nH]c1=O	3	9	91*	7	-5	92*
CCc1ccc(NC(=O)CSc2nnc(COc3ccc4c(c3)CCCC4)o2)cc1	3	2	1	4	-8	9
Nc1nc(NCCOCCO)nc(NC2CCCCC2)c1[N+](=O)[O-]	-2	·	68*	·	-15	·
CCCCN(CC)CCCNC(=O)c1cc2c(=O)n(CC)c3ccccc3c2s1	22	·	-321	·	-33	·
COc1cccc(C2=NOC(C(=O)NCc3ccc(F)cc3)C2)c1 (configuration not stated)	-1	-1	-11	4	-43	-10
CC1CC(=O)NN=C1c1ccc(NCCO)c([N+](=O)[O-])c1 (configuration not stated)	-2	6	76*	9	-32	-2
COc1ccc(CCNC(=O)CCS(=O)(=O)c2ccc3c(c2)oc(=O)n3C)cc1OC	6	·	12	·	-18	·
COc1ccc(N(CC(=O)Nc2cccc(C(C)=O)c2)S(=O)(=O)c2ccc(NC(C)=O)cc2)cc1	0	·	7	·	-33	·
CC(C)(C)NC(=O)c1ccc(COc2ccc(Cl)cc2Cl)o1	3	·	1	·	-23	·
CC(C)(CNC(=O)c1cccc(S(=O)(=O)Nc2ccc(Br)cc2)c1)N1CCOCC1	·	·	18	·	·	·
SMILES	IEC-6 cytotox	Ba/F3 V617F tox	aSyn UTR inh	BaF3 parental	KLF5 inhibitor	APP transl inh
O=C(COc1ccc(C(=O)c2ccccc2)cc1)NCc1ccc(F)cc1	41*	6	113*	6	26	14
O=C(NC(Nc1ncc(S(=O)(=O)c2ccc([N+](=O)[O-])cc2)s1)(C(F)(F)F)C(F)(F)F)c1ccc(Cl)cc1	-4	0	73*	4	11	-12
O=C(NCc1ccco1)C1CCN(S(=O)(=O)c2cccc([N+](=O)[O-])c2)CC1	2	·	5	·	-22	·
CC1CCCN(S(=O)(=O)c2ccc(NC(=O)C3CC(=O)N(c4ccccc4)C3)cc2)C1 (configuration not stated)	0	·	15	·	8	·
Cc1ccc(NC(=O)c2ccc(S(=O)(=O)N3CCOCC3)cc2)cc1	-1	·	-20	·	-8	·
COc1ccc(C(=O)Nc2ccc(NC(=O)c3ccccn3)cn2)cc1	-5	·	-35	·	-21	·

Bioassay records deposited in PubChem by several laboratories.
